Consider 55 compounds from PubChem BioAssay AID1376 (SRMLSC, 2008).

Each structure is given as a SMILES string. Several values for one entry are separate records, joined by “and”; a condition that tells them apart may be missing. Identical values can stand only once. In all, about 220,000 compounds went through this assay and about 530 (0.24%) were called active. Shown is part of a subset that was picked to be rich in actives. Results with a measured potency or affinity are listed apart. A number with no mark means an inactive call. Rule as the data show it: active = inhibition above about 13%; inconclusive = no clear call, values can overlap the other calls; inactive = below that.

Chain of Bifunctional protein GlmU (Mycobacterium tuberculosis (strain ATCC 25618 / H37Rv)) (P9WMN3 whole entry, looked up): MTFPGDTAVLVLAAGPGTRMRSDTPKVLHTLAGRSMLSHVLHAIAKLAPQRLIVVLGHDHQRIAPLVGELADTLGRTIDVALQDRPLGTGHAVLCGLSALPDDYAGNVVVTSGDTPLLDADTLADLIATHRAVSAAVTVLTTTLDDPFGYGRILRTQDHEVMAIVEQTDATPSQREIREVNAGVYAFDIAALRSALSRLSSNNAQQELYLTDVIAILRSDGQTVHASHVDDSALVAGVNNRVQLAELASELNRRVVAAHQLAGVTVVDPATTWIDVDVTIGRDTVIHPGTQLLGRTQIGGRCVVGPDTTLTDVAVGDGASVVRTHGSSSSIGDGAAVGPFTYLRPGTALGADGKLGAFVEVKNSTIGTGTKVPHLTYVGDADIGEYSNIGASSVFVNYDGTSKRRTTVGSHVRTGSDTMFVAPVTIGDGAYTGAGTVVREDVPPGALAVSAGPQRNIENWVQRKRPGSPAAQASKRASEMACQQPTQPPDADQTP

This assay has as its target Bifunctional protein GlmU (Mycobacterium tuberculosis (strain ATCC 25618 / H37Rv)) (UniProt P9WMN3). Put plainly: inhibition of mycobacterial GlmU enzyme – biochemical, glucosamine-1-phosphate acetyltransferase (AID 1376).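 Also: 0% = complete reaction with vehicle and 100% = reaction without substrate.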 The following applies: M. tuberculosis GlmU acetyltransferase enzyme assay; hits give high values;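 tested at 30 µM in the primary screen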.
As usually defined, the inhibition is the change of the read-out against control, counted positive when it falls. In the case of `O=C(Nc1ccc(SC(F)F)cc1)c1ccc(F)cc1`, the inhibition is 2.04%.
With `O=C(O)c1ccccc1C(=O)Nc1ccc(Oc2ccccc2)cc1`, the inhibition is 0.7%.
With `CC(=O)N1CC=CC1(C)C(=O)NCc1cc(F)cc(C(F)(F)F)c1` (stereo not given), the inhibition is -2.53%.
As to `CCCN1C(=O)c2cc(C(=O)Nc3ccccc3C)ccc2C1Nc1ccccc1C` (stereo not given), the inhibition was 12.9% (active).
As for `COc1ccc(F)cc1S(=O)(=O)Nc1ccc2c(c1)OCCO2`, the inhibition is 2.41%.
As for `O=C(CSc1ncn[nH]1)NCCOc1ccccc1`, the inhibition was -0.55%.
Consider `O=c1c2c([nH]c3ccccc13)CCCCCC2`, for which the inhibition was 13.9% (active).
Consider `O=C(O)CSc1nc2ccccc2s1`, for which the inhibition was -6.75% and -0.54%.
`COc1ccc(-n2c3c(cc(C(=O)N4CCC(C)CC4)c2=O)C(=O)CC(C)(C)C3)cc1`: the inhibition is 0.29%.
With `Cc1ccc(C(=O)Nc2ccc(O)cc2C(=O)O)cc1C`, the inhibition was 1.76%.
Turning to `Cc1nn(C)cc1/C=C1\SC(=S)NC1=O`, the inhibition is 4.22%.
For the compound `CCN(CC)CCC(C)OC(c1ccccc1)c1ccccc1` (stereo not given), the inhibition was -5.59%.
As for `Cc1cccc(NC(=S)NNC(=O)c2csc3c2CCC(C)C3)c1` (stereo not given), the inhibition was 2.66%.
Regarding `COc1ccc(CN2CCn3ncc(C(=O)Nc4cc(C)cc(C)c4)c3C2=O)cc1`, the inhibition was -5.28%.
Under `COC(=O)c1ccc(S(=O)(=O)NCc2ccccn2)n1C` stands -0.35%; under `O=C(Nc1cccc(S(=O)(=O)N2CCOCC2)c1)c1ccc(Cl)c([N+](=O)[O-])c1`, -7.13%.
Consider `COc1cc(CNn2cn[nH]c2=S)cc(Cl)c1OCc1ccccc1`, for which the inhibition is -2.33%.
Take `COC(=O)CCN(C(=O)c1cccc([N+](=O)[O-])c1)c1ccccn1`: the inhibition is 2.81%.
Consider `CCC1=NN2C(=N)/C(=C\c3ccc(SCc4ccco4)o3)C(=O)N=C2S1`, for which the inhibition is 4.74%.
Regarding `CN1CCN(C(c2cccnc2)c2ccc3cccnc3c2O)CC1` (stereo not given), the inhibition was -1.35%.
Under `COc1cccc(/C=N/N2C(=O)CSC2=S)c1O` stands 5.18%; under `Cc1ccc(C(=O)/C=C\Nc2ccc(C)c(C)c2)cc1`, -4.99%; under `CC(C)c1nnc(NC(=O)CCC(=O)N2CCN(Cc3ccccc3)CC2)s1`, 3.04%.
With `Oc1ccc(/C=N/N(Cc2ccccc2)c2ccccc2)c(O)c1O`, the inhibition is 13.5% (active).
On to `Cc1ccc2c(c1)C1C=CCC1C(C(=O)O)N2` (stereo not given), for which the inhibition was 28% (active).
As to `CCOc1cccc(NC(=O)/C(C#N)=C/c2cccnc2)c1`, the inhibition was 13.3% (active).
As for `O=C(O)c1cccc2c1NC(c1cccc([N+](=O)[O-])c1)C1CC(Sc3ccccc3[N+](=O)[O-])C(Cl)C21` (stereo not given), the inhibition is 7.9%.
Consider `CC(C)C1Nc2ccc(C(=O)O)cc2C2C=CCC21` (stereo not given), for which the inhibition was 5.77%.
Consider `O=S(=O)(N1CCOCC1)n1cnc2ccccc21`, for which the inhibition was 3.88%.
For the compound `Cc1ccc(S(=O)(=O)c2c(C)cc(C)nc2Cl)c(C)c1`, the inhibition was 1.23%.
On to `Cn1c(O)c(C=NC2CC(C)(C)NC(C)(C)C2)c(=O)n(C)c1=O`, for which the inhibition is 1.39%.
On to `O=C(NCc1ccccc1)c1c(O)c2cccc3c2n(c1=O)CCC3`, for which the inhibition was -6.36%.
As to `O=C(NCc1ccc(C(=O)N2CCC3(CC2)OCCO3)cc1)c1cccc(Br)c1`, the inhibition was 1.96%.
For `Cn1nc(-c2ccccc2)c(CN2CCN(c3ncccn3)CC2)c1Cl`, the inhibition was -1.97%.
In the case of `O=C(NCCCn1ccnc1)C1CC(c2ccccc2Cl)=NO1` (stereo not given), the inhibition was -2.77%.
As for `O=[N+]([O-])c1ccc2[nH]nc(-c3ccccc3)c2c1`, the inhibition is 4.82%.
Consider `OC(COc1ccc(Br)cc1)CN1CCOCC1` (stereo not given), for which the inhibition is -1.6%.
`Cc1ccc(NC(=O)NCc2c(C)nn(C)c2C)cc1Cl`: the inhibition was 2.69%.
As for `O=C(O)c1cc(-c2ccc(/C=N/NC(=S)Nc3ccccc3)o2)ccc1Cl`, the inhibition is 10.1%.
Under `COCCNC(=O)c1cc2c(=O)n3cccc(C)c3nc2n1C` stands 3.57%; under `O=C1[C@H]2[C@H](C=CC[C@H]2C(=O)N2CCN(c3ccccc3)CC2)CCN1Cc1ccc(Cl)c(Cl)c1`, 0.58%; under `CCC(C)N(CCNC(=O)CC1Oc2ccc(C)cc2NC1=O)C1CCCCC1` (stereo not given), 4.05%.
Take `CN(C)CC(C)(C)CN=Cc1c(O)[nH]c2ccccc12`: the inhibition was -4.17%.
On to `CC(C1CC2CCC1C2)n1c(-c2ccco2)n[nH]c1=S` (stereo not given), for which the inhibition was -2.34%.
Under `Cc1cc(C)n2nc(C(=O)NCCc3ccccc3)nc2n1` stands 14.6% (active); under `CC(=O)Nc1ccc2nc(NS(=O)(=O)c3ccc(C)cc3)sc2c1`, 3.98%.
Consider `CCn1c(=O)c2c(nc3n2CCN3c2ccccc2)n(C)c1=O`, for which the inhibition was -6.14%.
Under `COc1cccc(/C=N/n2c(-c3ccco3)nc3ccccc3c2=O)c1OC` stands -2.22%; under `Oc1ccc(N=Nc2nccs2)c(O)c1`, 53.5% (active); under `O=C1OCc2cccc([N+](=O)[O-])c21`, 7.84%.
The same measure for `COc1ccccc1C1=NNC(=NCc2ccccc2)SC1`: -1.42%; for `CN1CCN(CCOc2ccc(Cl)c(Cl)c2)CC1`: -3.6%.
Under `Fc1ccc(OCc2nn3c(Cn4nnc5ccccc54)nnc3s2)cc1` stands 3.23%.
With `N#Cc1ccccc1NC1=CC(=O)CCC1`, the inhibition is -6.37%.
For `O=C(CN(C(=O)c1cc2c(s1)CCC2)C1CCCC1)NCc1cccs1`, the inhibition is 5.33%.
